Test results from PubChem BioAssay (NCATS).
Inconclusive results are not listed. Where a call stands in place of a potency, no number is given. Calls of active or inactive are those of the source. Unless noted, calls follow the shape of the dose curve; as a rule, active = well fitted curve in the direction sought with a large enough effect; inconclusive = small, poorly fitted or top-dose-only effect, or another doubt; inactive = no such curve, though single readings can be large; an effect the other way counts as inactive or inconclusive.

How the values were obtained:
[1] = qHTS for Inhibitors of the Functional Ribonucleoprotein Complex (vRNP) of Lassa (LASV) Arenavirus: LASV Primary Screen - GLuc reporter signal (AID 1347082; calls by dose curve; tested in HEK293 reporter line; also: nearly all actives have a fitted effect of over 60% in size); details: LASV minigenome vRNP, Gaussia luciferase reporter; series mostly up to 57.5 µM
[2] = qHTS for Inhibitors of the Functional Ribonucleoprotein Complex (vRNP) of Lassa (LASV) Arenavirus: Viability assay - alamar blue signal for LASV Primary Screen (AID 1347083; calls by dose curve; tested in HEK293 reporter line; also: nearly all actives have a fitted effect of over 80% in size); details: cell viability, alamar blue fluorescence (LASV minigenome counter-screen); series mostly up to 57.5 µM
[3] = qHTS for Inhibitors of the Functional Ribonucleoprotein Complex (vRNP) of Lymphocytic Choriomeningitis Arenaviruses (LCMV): Viability assay - alamar blue signal for LCMV Primary Screen (AID 1347085; calls by dose curve; tested in HEK293 reporter line; also: nearly all actives have a fitted effect of over 80% in size); details: alamar blue viability counter-screen, LCMV vRNP screen cells; series mostly up to 57.5 µM
[4] = target: Nucleoprotein (Lymphocytic choriomeningitis virus (strain Armstrong)) (UniProt P09992); assay: qHTS for Inhibitors of the Functional Ribonucleoprotein Complex (vRNP) of Lymphocytic Choriomeningitis Arenaviruses (LCMV): LCMV Primary Screen - GLuc reporter signal (AID 1347086; calls by dose curve; also: nearly all actives have a fitted effect of over 70% in size); details: LCMV minigenome vRNP cell assay, Gaussia luciferase reporter; series mostly up to 57.5 µM
[5] = qHTS of pediatric cancer cell lines to identify multiple opportunities for drug repurposing: Primary screen for TC32 cells (AID 1347089); details: TC32 Ewing sarcoma viability, CellTiter-Glo luminescence, 48 h; series mostly up to 45.8 µM; also: nearly all actives have a fitted effect of over 60% in size
Method in brief: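 A viability screen of TC32 cells was run over 48 h, with primary MIPE doses spanning 0.78 nM–46 µM and NPC doses 0.59 nM–46 µM. ATP luminescence (CellTiter-Glo) served as the read-out.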

[6] = qHTS of pediatric cancer cell lines to identify multiple opportunities for drug repurposing: Primary screen for DAOY cells (AID 1347090); details: DAOY medulloblastoma viability, CellTiter-Glo luminescence, 48 h; series mostly up to 46 µM; also: nearly all actives have a fitted effect of over 55% in size; also: potency is read from the fitted curve at half-maximal effect
Method in brief: (§1)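 Eight- or eleven-point concentration series, 48 h treatment at 37 degrees C in growth media; readout CellTiter-Glo luminescence. Potency and efficacy were taken from the concentration-response curves.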

[7] = qHTS of pediatric cancer cell lines to identify multiple opportunities for drug repurposing: Primary screen for SJ-GBM2 cells (AID 1347091); details: SJ-GBM2 viability, CellTiter-Glo luminescence, 48 h; series mostly up to 46 µM
Method in brief: as §1

[8] = qHTS of pediatric cancer cell lines to identify multiple opportunities for drug repurposing: Primary screen for A673 cells (AID 1347092); details: A673 Ewing sarcoma viability, CellTiter-Glo ATP luminescence, 48 h; series mostly up to 46 µM; also: nearly all actives have a fitted effect of over 45% in size
Method in brief: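 Titration-based qHTS on A673 cells: MIPE compounds spanned 11 points (0.78 nM to 46 µM final), NPC compounds 8 points (0.59 nM to 46 µM final). Viability after 48 h was measured by ATP luminescence.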

[9] = qHTS of pediatric cancer cell lines to identify multiple opportunities for drug repurposing: Primary screen for SK-N-MC cells (AID 1347093); details: SK-N-MC viability, CellTiter-Glo luminescence, 48 h; series mostly up to 46 µM
Method in brief: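 Metabolically active cells were quantified by ATP-dependent luminescence (CellTiter-Glo, 15 min at room temperature) following 48 h treatment. Cells had been plated at 500-1,000 per well and settled for 5 h beforehand.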

Nucleoprotein (Lymphocytic choriomeningitis virus (strain Armstrong)), sequence (P09992 whole entry, looked up): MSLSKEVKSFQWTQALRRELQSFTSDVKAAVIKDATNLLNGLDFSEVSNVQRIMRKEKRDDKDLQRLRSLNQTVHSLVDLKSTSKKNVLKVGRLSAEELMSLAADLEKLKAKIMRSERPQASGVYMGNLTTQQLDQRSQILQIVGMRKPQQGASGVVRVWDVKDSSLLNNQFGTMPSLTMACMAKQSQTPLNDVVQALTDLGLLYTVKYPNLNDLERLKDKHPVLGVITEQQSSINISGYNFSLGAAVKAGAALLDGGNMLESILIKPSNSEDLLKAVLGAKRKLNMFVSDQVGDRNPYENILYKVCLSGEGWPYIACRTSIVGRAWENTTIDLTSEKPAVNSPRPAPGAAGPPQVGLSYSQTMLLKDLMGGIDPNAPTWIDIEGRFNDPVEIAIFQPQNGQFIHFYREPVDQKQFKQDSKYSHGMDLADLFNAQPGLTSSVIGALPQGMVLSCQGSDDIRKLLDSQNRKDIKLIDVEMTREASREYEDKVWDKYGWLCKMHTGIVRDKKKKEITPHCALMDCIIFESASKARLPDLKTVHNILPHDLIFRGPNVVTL

SMILES | Potency [1] | Potency [2] | Potency [3] | Potency [4] | Potency [5] | Potency [6] | Potency [7] | Potency [8] | Potency [9]
O=C(N/N=C/c1ccc([N+](=O)[O-])o1)c1cc([N+](=O)[O-])cc([N+](=O)[O-])c1O | inactive | inactive | inactive | inactive | inactive | inactive | inactive | inactive | inactive
CCC1(c2ccccc2)C(=O)N(COC)C(=O)N(COC)C1=O | inactive | inactive | inactive | inactive | inactive | inactive | inactive | inactive | inactive
Nc1ccc([As](=O)(O)O)cc1 | inactive | inactive | inactive | inactive | inactive | inactive | inactive | inactive | inactive
NC(=O)c1cc([N+](=O)[O-])cc([N+](=O)[O-])c1 | inactive | inactive | inactive | inactive | inactive | inactive | inactive | inactive | inactive
CN1C(=O)NC(=O)C(C)(C2=CCCCC2)C1=O (centres undefined) | inactive | inactive | inactive | inactive | inactive | inactive | inactive | inactive | inactive
CC(C)C[C@H](NC(=O)CNC(=O)[C@H](Cc1ccc(O)cc1)NC(=O)[C@H](CO)NC(=O)[C@H](Cc1c[nH]c2ccccc12)NC(=O)[C@H](Cc1cnc[nH]1)NC(=O)[C@@H]1CCC(=O)N1)C(=O)N[C@@H](CCCN=C(N)N)C(=O)N1CCC[C@H]1C(=O)NCC(N)=O (stereo in doubt) | inactive | inactive | inactive | inactive |  |  |  |  | 
O=C(Nc1ccc(Br)cc1)c1cc(Br)cc(Br)c1O | inactive | inactive | inactive | inactive | inactive | 21.1 µM (active) |  |  | 
CCn1ccc(NS(=O)(=O)c2ccc(N)cc2)nc1=O | inactive | inactive | inactive | inactive |  |  |  |  | 
